According to PubChem BioAssay AID1159580 (chemical genetic matrix, 2015):
The whole screen tested about 5,500 compounds, of which about 2,000 (36%) were called active. Inconclusive results (about 18%) are left out. Rule as the data show it: active = normalized growth mostly below about 0.91 (no sharp cut-off); inconclusive = no clear call, values can overlap the other calls; inactive = mostly above about 0.92. Some of the results follow.

Experiment: chemical genetic growth profiling, strain panel (AID 1159580);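 also: tested at 20 µM; growth read once vehicle control cultures reached saturation at 30 °C; 1 = growth at the plate median or of vehicle wells; lower values mean less growth of the strain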
Conditions: S. cerevisiae deletion strains, growth OD

Measured: normalized growth

O=c1c(-c2ccccc2)coc2cc(O)cc(O)c12
inactive: locus YAL021C, strain ccr4, hits give low values 0.977 | locus YAL026C, strain drs2, hits give low values 0.927 | locus YAL030W, strain snc1, hits give low values 0.99 | locus YBL061C, strain skt5, hits give low values 0.978 | locus YBR009C, strain hhf1, hits give low values 0.946 | locus YBR021W, strain FUR4, hits give low values 0.859 | locus YBR023C, strain chs3, hits give low values 0.967 | locus YBR171W, strain sec66, hits give low values 1.01 | locus YBR231C, strain swc5, hits give low values 0.965 | locus YBR279W, strain paf1, hits give low values 1 | locus YCL011C, strain gbp2, hits give low values 0.969 | locus YCL016C, strain dcc1, hits give low values 0.983 | locus YCL061C, strain MRC1, hits give low values 0.961 | locus YCL069W, strain vba3, hits give low values 1 | locus YCR088W, strain abp1, hits give low values 1.01 | locus YDL005C, strain med2, hits give low values 1.04 | locus YDL040C, strain nat1, hits give low values 1.01 | locus YDR001C, strain nth1, hits give low values 1.01 | locus YDR069C, strain doa4, hits give low values 0.903 | locus YDR159W, strain sac3, hits give low values 1.08 | locus YDR195W, strain ref2 1.03 | locus YDR297W, strain sur2, hits give low values 0.977 | locus YDR334W, strain swr1, hits give low values 0.995 | locus YDR335W, strain msn5, hits give low values 0.993 | locus YDR392W, strain spt3, hits give low values 0.913 | locus YEL003W, strain gim4, hits give low values 0.971 | locus YEL037C, strain rad23, hits give low values 0.981 | locus YEL061C, strain CIN8 (second series), hits give low values 1.02 | locus YER015W, strain faa2, hits give low values 0.979 | locus YER016W, strain bim1, hits give low values 1.01 | locus YER111C, strain swi4, hits give low values 0.963 | locus YER155C, strain BEM2 (second series), hits give low values 0.982 | locus YER167W, strain BCK2, hits give low values 0.911 | locus YFR010W, strain ubp6, hits give low values 0.937 | locus YGL167C, strain pmr1, hits give low values 1.01 | locus YGL173C, strain kem1, hits give low values 0.991 | locus YGL227W, strain vid30, hits give low values 1.02 | locus YGL240W, strain doc1, hits give low values 0.935 | locus YGL253W, strain hxk2, hits give low values 0.972 | locus YHR013C, strain ard1, hits give low values 0.992 | locus YHR027C, strain rpn1, hits give low values 0.998 | locus YHR094C, strain hxt1, hits give low values 0.936 | locus YHR142W, strain chs7, hits give low values 0.946 | locus YIL073C, strain SPO22, hits give low values 0.76 | locus YJL092W, strain hpr5, hits give low values 0.993 | locus YJL095W, strain BCK1 (second series), hits give low values 0.996 | locus YJL115W, strain asf1, hits give low values 1.02 | locus YJL129C, strain trk1, hits give low values 1 | locus YJL154C, strain vps35, hits give low values 1.02 | locus YJL164C, strain tpk1, hits give low values 0.934 | locus YJL166W, strain qcr8, hits give low values 0.966 | locus YJL168C, strain set2, hits give low values 0.973
active: locus YAL013W, strain DEP1, hits give low values 0.837 | locus YBR229C, strain ROT2, hits give low values 0.853 | locus YCL029C, strain bik1, hits give low values 0.636 | locus YDL035C, strain GPR1, hits give low values 0.825 | locus YDL074C, strain BRE1, hits give low values 0.564 | locus YDL101C, strain DUN1, hits give low values 0.494 | locus YDL185W, strain tfp1, hits give low values 0.332 | locus YDL192W, strain arf1, hits give low values 0.781 | locus YDR101C, strain arx1, hits give low values 0.758 | locus YDR137W, strain rgp1, hits give low values 0.821 | locus YDR162C, strain NBP2, hits give low values 0.826 | locus YDR318W, strain mcm21, hits give low values 0.819 | locus YDR388W, hits give low values 0.879 | locus YDR502C, strain sam2, hits give low values 0.793 | locus YER110C, hits give low values 0.84 | locus YER155C, strain BEM2, hits give low values 0.769 | locus YGL078C, strain dbp3, hits give low values 0.822 | locus YGL086W, strain mad1, hits give low values 0.786 | locus YGL248W, strain PDE1, hits give low values 0.744 | locus YGR135W, strain pre9, hits give low values 0.727 | locus YGR229C, strain SMI1, hits give low values 0.613 | locus YGR252W, strain gcn5, hits give low values 0.648 | locus YHR030C, strain SLT2, hits give low values 0.879 | locus YHR079C, strain IRE1 (second series), hits give low values 0.739 | locus YHR129C, strain ARP1, hits give low values 0.795 | locus YHR200W, strain rpn10, hits give low values 0.84 | locus YIL066C, strain RNR3, hits give low values 0.817 | locus YIL125W, strain kgd1, hits give low values 0.755 | locus YIR030C, strain dcg1, hits give low values 0.884 | locus YJL095W, strain BCK1, hits give low values 0.447 | locus YJL134W, strain LCB3, hits give low values 0.924 | locus YJL187C, strain SWE1 (second series), hits give low values 0.394
